Measured values: PubChem BioAssay (NCI)
Compounds without any hit were thinned out: in the full panel of roughly 79,000, 15% have a hit. Values without a mark were called inactive. Active and inactive are the calls of the source. Cut-off read from the data, not from the text of the source: active = growth inhibition above about 70%; inactive = the rest.

Legend:
[1] = NCI Yeast Anticancer Drug Screen. Data for the rad50 strain (AID 155);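 note: 0% = growth of vehicle-only cultures of the same strain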; conditions: S. cerevisiae rad50 strain growth inhibition, stronger effect = higher value
How it was run: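 Yeast carrying a defined DNA repair defect were exposed to test compounds, and growth was compared with vehicle-treated controls to give percent inhibition.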

[2] = NCI Yeast Anticancer Drug Screen. Data for the mec2-1 strain (AID 157); conditions: S. cerevisiae mec2-1 strain, stronger effect = higher value
How it was run: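 Mutant yeast (mec2-1) grown with compound; growth inhibition relative to vehicle control reported.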

[3] = NCI Yeast Anticancer Drug Screen. Data for the sgs1 mgt1 strain (AID 161);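 note: 0% = growth of cultures given vehicle only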; conditions: S. cerevisiae sgs1 mgt1 strain, stronger effect = higher value
How it was run: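 Percent growth inhibition was derived by comparing compound-exposed mutant yeast with vehicle-exposed cultures. The strain carries alterations in DNA damage repair.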

[4] = NCI Yeast Anticancer Drug Screen. Data for the cln2 rad14 strain (AID 165);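 note: 0% = growth equal to vehicle treated cultures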; conditions: S. cerevisiae cln2 rad14 strain, stronger effect = higher value
How it was run: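 Readout is yeast growth inhibition versus vehicle-treated controls, using a strain with cln2 and rad14 alterations exposed to compound.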

[5] = NCI Yeast Anticancer Drug Screen. Data for the bub3 strain (AID 167); conditions: S. cerevisiae bub3 mutant strain, stronger effect = higher value
How it was run: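 Compounds were applied to a genetically altered yeast strain carrying a cell-cycle control defect. Growth inhibition was scored against vehicle-treated controls.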

[6] = NCI Yeast Anticancer Drug Screen. Data for the mlh1 rad18 strain (AID 175); conditions: S. cerevisiae mlh1 rad18 strain growth inhibition, stronger effect = higher value
How it was run: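 Genetically defined yeast (DNA repair-deficient) exposed to compounds; growth inhibition determined relative to vehicle.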

[7] = at 5.0 µM (retest, dose inferred, filed as 0.5)
[8] = at 50.0 µM (retest, dose inferred, filed as 5.0)

| SMILES | growth inhibition [1, 7] | growth inhibition [1, 8] | growth inhibition ([1]; at 50.0 µM) | growth inhibition [2, 7] | growth inhibition [2, 8] | growth inhibition ([2]; at 50.0 µM) | growth inhibition [3, 7] | growth inhibition [3, 8] | growth inhibition ([3]; at 50.0 µM) | growth inhibition [4, 7] | growth inhibition [4, 8] | growth inhibition ([4]; at 50.0 µM) | growth inhibition [5, 7] | growth inhibition [5, 8] | growth inhibition ([5]; at 50.0 µM) | growth inhibition [6, 7] | growth inhibition [6, 8] | growth inhibition ([6]; at 50.0 µM) |
| --- | --- | --- | --- | --- | --- | --- | --- | --- | --- | --- | --- | --- | --- | --- | --- | --- | --- | --- |
| CC1CCCCN(CCN(Cc2ccccc2)c2ccccc2)C1 (configuration not stated) | -1% | 32% | 58.1% | 2% | 29% | 45.9% | 10% | 75% (active) | 73.8% (active) | 4% | 37% | 80.8% (active) | 5% | 52% | 58% | 8% | 42% | 54.1% |
| C[n+]1c2ccccc2cc2[nH]c3ccccc3c21 | 84% (active) | 93% (active) | 74% (active) | 86% (active) | 96% (active) | 78.6% (active) | 89% (active) | 98% (active) | 79.7% (active) | 63% | 75% (active) | 64.8% | 84% (active) | 84% (active) | 72.7% (active) | 90% (active) | 97% (active) | 77.3% (active) |
| COc1ccc(C(=O)C(Br)CS(=O)(=O)c2ccc(C)cc2)cc1 (configuration not stated) | 56% | 99% (active) | 99% (active) | 36% | 99% (active) | 99.4% (active) | 71% (active) | 99% (active) | 99.4% (active) | 18% | 98% (active) | 97.8% (active) | 47% | 98% (active) | 99.1% (active) | 48% | 98% (active) | 99% (active) |
| COc1ccc(N2C(=O)C(=O)C(C(C)=O)C2=O)cc1 (configuration not stated) | -1% | 0% | 99.2% (active) | -2% | 6% | 99.3% (active) | 1% | 2% | 99.4% (active) | -4% | 7% | 99% (active) | 1% | 3% | 99.3% (active) | -8% | 4% | 99.2% (active) |
| c1csc(CNCc2cccs2)c1 | -3% | -5% | -13.9% | -2% | 1% | 1.45% | -1% | -5% | -1.2% | -4% | -4% | -23.4% | -1% | -5% | 1.3% | 0% | -7% | 37.3% |
| Cn1ncc2c(Nc3cccc(Cl)c3)nc(Nc3cccc(Cl)c3)nc21 | 47% | 97% (active) | 96% (active) | 18% | 98% (active) | 94.2% (active) | 27% | 98% (active) | 96.2% (active) | 11% | 97% (active) | 95.4% (active) | -7% | 98% (active) | 94.2% (active) | 32% | 97% (active) | 95.7% (active) |
| CCOC(=O)C(=Cc1ccc(C(=O)OC)cc1)C(=O)OCC | 10% | 58% | 82.2% (active) | 11% | 86% (active) | 75.2% (active) | -2% | 63% | 75.3% (active) | 38% | 80% (active) | 69.5% | 12% | 93% (active) | 77.2% (active) | 14% | 88% (active) | 62.8% |
| COC(=O)CSc1nc2ccccc2[nH]1 | -146% | -48% | 27% | -48% | -47% | -11.8% | -64% | -39% | -6.2% | -50% | -59% | -27.1% | -63% | -46% | -19.6% | -119% | -119% | -29.6% |
| CCCC/C=C(/CCCNCCCC)[Si](C)(C)C | 70% (active) | 97% (active) | 91.8% (active) | 72% (active) | 99% (active) | 93.7% (active) | 90% (active) | 99% (active) | 94.2% (active) | 73% (active) | 98% (active) | 92.8% (active) | 90% (active) | 99% (active) | 92.7% (active) | 91% (active) | 98% (active) | 91.9% (active) |
| COc1ccc(-c2nc(C)[nH]c(=O)c2Cc2c(O)ccc3ccccc23)cc1 | 3% | 50% | 98.5% (active) | -4% | 4% | 10.3% | 1% | 8% | 97.8% (active) | 4% | 7% | 22% | 0% | 1% | 4.45% | 2% | 2% | 97% (active) |
| CCOC(=O)Nc1nc2ccc(SC#N)cc2s1 | 8% | 85% (active) | 92.9% (active) | 1% | 81% (active) | 64.8% | 9% | 96% (active) | 79.8% (active) | 6% | 88% (active) | 57.5% | 23% | 93% (active) | 88.2% (active) | 9% | 94% (active) | 50.5% |
| O=[N+]([O-])c1ccc(Cl)cc1C(Nc1nncs1)Nc1nncs1 | 8% | 81% (active) | 74.7% (active) | 7% | 76% (active) | 40.6% | 17% | 84% (active) | 86% (active) | 2% | 55% | 41.2% | -1% | 58% | 57.4% | 0% | 88% (active) | 80% (active) |
| CC(=O)Oc1ccc(-c2ccccc2)cc1Br | 8% | 99% (active) | 93.6% (active) | -27% | 98% (active) | 96.2% (active) | 6% | 97% (active) | 91.5% (active) | 7% | 95% (active) | 85.1% (active) | 10% | 98% (active) | 94.2% (active) | 11% | 99% (active) | 98.1% (active) |
| CCCCCN(CCCCC)CCCNc1ccc(C)c2sc3ccccc3c(=O)c12 | 98% (active) | 96% (active) | 98.4% (active) | 99% (active) | 98% (active) | 99% (active) | 99% (active) | 98% (active) | 99% (active) | 99% (active) | 95% (active) | 95% (active) | 99% (active) | 96% (active) | 98% (active) | 99% (active) | 97% (active) | 97.5% (active) |
| [N-]=[N+]=Nc1c(-c2ccccc2)c(=O)n(-c2ccccc2)c2ccccc12 | -19% | 93% (active) | 88% (active) | -20% | 94% (active) | 92.8% (active) | -10% | 95% (active) | 90% (active) | 12% | 95% (active) | 90% (active) | -2% | 94% (active) | 90% (active) | -13% | 96% (active) | 86.4% (active) |
| CCOC(=O)Nc1c(F)cc(F)cc1F | 0% | 0% | 8.65% | -32% | 1% | 5.6% | 1% | -1% | -7.55% | -2% | -4% | 45.2% | -5% | -2% | 4.25% | 2% | 0% | -0.05% |
| O=S(=O)(CCCCl)SCCCCl | 11% | 99% (active) | 99.4% (active) | 15% | 99% (active) | 99.5% (active) | 18% | 100% (active) | 99.5% (active) | 23% | 99% (active) | 99.7% (active) | 22% | 100% (active) | 99.7% (active) | 19% | 99% (active) | 99.5% (active) |
| N#CCc1nc2c(s1)C(=O)c1ccccc1C2=O | 52% | 99% (active) | 71.4% (active) | 48% | 100% (active) | 82.5% (active) | 47% | 100% (active) | 41.8% | 30% | 98% (active) | 35.2% | 55% | 99% (active) | 87.2% (active) | 67% | 99% (active) | 68.7% |
| CN(C)C1=C(Cl)C(=O)c2ccccc2C1=O | 12% | 93% (active) | 47.7% | 14% | 87% (active) | 45.6% | 14% | 93% (active) | 44.9% | 11% | 60% | 34.8% | 14% | 96% (active) | 82% (active) | 15% | 87% (active) | 42.4% |
